Screens (PubChem BioAssay)
3T3 cytotox = kills NIH 3T3 cells. AID 1345082. NIH 3T3 viability, CellTiter-Glo ATP luminescence, 48-72 h. 94,000 tested, 4.3% active. Potency, µM (titrated, usually from 96.7 µM), for inactives: at the highest dose activity change, negative = cytotoxicity, usual class: inhibitors; further: nearly all actives have a fitted effect of over 55% in size
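ATP-dependent luminescence (CellTiter-Glo) served as the viability signal for NIH 3T3 cells treated with compound for 48 or 72 hr at 37 °C.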
Luciferase inh = inhibitors of firefly (Photinus pyralis) luciferase. P08659. Potency, µM (top dose mostly 115 µM), most hits filed as inhibitors. 76,000 tested, 2.5% active. purified P. pyralis luciferase, luminescence, biochemical; further: nearly all actives have a fitted effect of over 65% in size
Target sequence (P08659 whole entry, looked up): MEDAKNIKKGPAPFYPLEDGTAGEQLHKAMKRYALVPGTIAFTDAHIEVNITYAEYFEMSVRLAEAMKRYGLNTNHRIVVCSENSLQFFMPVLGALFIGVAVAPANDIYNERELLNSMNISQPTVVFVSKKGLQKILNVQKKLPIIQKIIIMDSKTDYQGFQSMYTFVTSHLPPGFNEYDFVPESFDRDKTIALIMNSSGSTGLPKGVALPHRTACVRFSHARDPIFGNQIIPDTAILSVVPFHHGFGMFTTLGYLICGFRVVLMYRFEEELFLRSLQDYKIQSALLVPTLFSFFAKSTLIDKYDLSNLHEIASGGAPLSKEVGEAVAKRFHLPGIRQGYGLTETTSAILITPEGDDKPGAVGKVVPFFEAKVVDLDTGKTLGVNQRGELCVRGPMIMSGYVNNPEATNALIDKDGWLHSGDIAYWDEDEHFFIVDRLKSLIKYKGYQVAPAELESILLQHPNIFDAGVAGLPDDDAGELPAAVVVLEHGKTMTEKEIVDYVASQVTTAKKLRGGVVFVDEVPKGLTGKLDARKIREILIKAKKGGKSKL
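Luminescence read by CCD imaging after purified firefly luciferase (10nM final) was added to substrate buffer holding 10uM D-luciferin and 10uM ATP, pH 7.5, pre-dosed with compound.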
HEK cytotox = HEK 293 cell cytotoxicity; HEK 293 viability, ATP luminescence (CellTiter-Glo), 48-72 h; Potency, µM (highest dose often 115 µM), inactives show at the highest dose activity change, negative = cytotoxicity, usual class: inhibitors; 94,000 tested, 6.6% active; AID 1345083; further: nearly all actives have a fitted effect of over 60% in size
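250 HEK 293 cells/well; compound by pintool; incubated 48 or 72 hr at 37 degree Celsius; CellTiter-Glo added, 10 min RT, luminescence imaged.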
hNpr1 antagonist = antagonists of human natriuretic peptide receptor Npr1; HEK293 hNpr1 GloSensor cGMP, ANP-stimulated luminescence; Potency, µM (highest dose often 46.3 µM), for inactives: at the highest dose activity change, negative = inhibition, actives largely listed as inhibitors; 76,000 tested, 1.6% active; AID 1347048; calls by dose curve; further: nearly all actives have a fitted effect of over 60% in size
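HEK293 cells stably expressing human Npr1 and cGMP GloSensor pGS-40F, loaded 2 h with 2% GloSensor reagent, given compound 30 min at room temperature. Luminescence read before and 20 min after 0.1 nM hNppA.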
Starred values were filed as active, the others as inactive; i = inactive; ? = inconclusive; · = not tested or not shown; [ ] = dose if it differs, or a comment. Only some compounds are listed: those with a hit (about 11% of all), similar ones and a draw of the others. Unless noted, the call rests on the fitted dose curve; in most records, active means well fitted curve in the direction sought with a large enough effect; inconclusive means small, poorly fitted or top-dose-only effect, or another doubt; inactive means no such curve, though single readings can be large; an effect the other way counts as inactive or inconclusive. On the % scale 0 is the no-effect control and ±100 the full control effect; potency means the concentration at half of the fitted maximal effect.

SMILES | 3T3 cytotox | Luciferase inh | HEK cytotox | hNpr1 antagonist
O=C(c1cc(-c2cccc(C(F)(F)F)c2)c2cccn2n1)N1CCCC1 | ? | · | 45µM* | ·
Cc1ccccc1-c1nc(N2CCOCC2)cc2c1CN(Cc1ccccc1)C2=O | 25µM* | i | 50µM* | -28%[70.6 µM]
Cn1cc(CNc2ccc(-c3nc(CCCc4ccccc4)no3)cn2)cn1 | ? | 40µM* | ? | ?
CCn1ncc(N2CCCC(CC(=O)N3CCN(c4cccc(Cl)c4)CC3)C2)cc1=O (stereo not drawn) | ? | i | 35µM* | ?
COc1ccc(OC)c(S(=O)(=O)Nc2nc3c(s2)C[C@]2(C)CC[C@@H]4[C@H](OC(=O)[C@H]4C)[C@H]2[C@@H]3C)c1 | ? | i | ? | 0%
O=C(N[C@@H]1CN(Cc2ccccc2)C[C@H]1CO)c1ccnnc1 | -7% | i | -8% | -16%
COc1cccc(-c2nc(-c3c(C)noc3C)cc3c2cc(C)n3CCN(C)C)c1 | 10µM* | i | 45µM* | 3%[70.6 µM]
CC(C)CNc1ccc2c(n1)C(C)(C(=O)Nc1cccnc1)CN(Cc1ccccc1)C2 (stereo not drawn) | 28µM* | i | 50µM* | -17%[70.6 µM]
O=C1Nc2ccccc2CC12CCCN2Cc1ccc(Cl)cc1 (stereo not drawn) | -29% | · | ? | ·
O=C(NCc1ccc(Cl)cc1)c1cn2cc(-c3ccc(F)cc3)sc2n1 | ? | · | 28µM* | ·
NC(=O)CCc1ccc(CC2CCN(C(=O)c3cccnc3)CC2)cc1 | -32% | · | ? | ·
CCCNC(=O)CCC1CCCN(S(=O)(=O)c2ccc(C)cc2)C1 (stereo not drawn) | -31% | · | ? | ·
Cc1nn(-c2ccccc2)c2c1C(C(C)C)N(C1CN(C(=O)N(C)C)C1)C2=O (stereo not drawn) | -26% | · | ? | ·
COc1ccc(-n2c(=O)c(C(=O)N3CCN(c4ncccn4)CC3)nc3cccnc32)cc1 | -12% | · | i | ·
O=C(Cc1cccc(Cl)c1)NC1CCN(Cc2ccc(-c3ccsc3)cc2)C1 (stereo not drawn) | 8.9µM* | · | ? | ·
Cc1nn(-c2ccccc2)c2c1C(C(C)C)N(C1CCCN(C(=O)C3CCCC3)C1)C2=O (stereo not drawn) | -19% | · | -10% | ·
Cc1ccc(-n2c(C3CCN(C(=O)c4ccc(C)nc4)CC3)n[nH]c2=O)cc1 | 25µM* | i | 2% | 3%
O=C(NCc1ccccn1)C1c2ccccc2C(=O)N(C2CCCCC2)C12CCCCC2 (stereo not drawn) | ? | i | 25µM* | -1%
O=C(NCc1ccccc1C(F)(F)F)C1CCCN(c2cnn(Cc3ccccc3)c(=O)c2)C1 (stereo not drawn) | ? | i | 45µM* | -19%
O=C(Nc1cnc(-c2ccc(C(F)(F)F)cc2)nc1)C1CCOC1 (stereo not drawn) | ? | 18µM* | ? | -20%
COCCc1noc(-c2nc(-c3ccc4c(c3)OCO4)no2)n1 | -4% | 18µM* | ? | -17%
N#Cc1ccc(C2c3nc[nH]c3CCN2Cc2ccc3ccccc3n2)cc1 (stereo not drawn) | ? | i | ? | 2%
O=C(Nc1ccc(F)cc1F)c1cnc(-c2ccc(F)cc2)nc1-c1ccncc1 | -15% | i | -22% | -17%
O=C(NCCc1ccccc1F)c1cc(Br)cn2ccnc12 | ? | 16µM* | ? | -3%
CCc1cccc(NC(=O)c2ccc3c(c2)N(C)C2CCCCCN2C3=O)c1 (stereo not drawn) | ? | ? | 35µM* | 0%
SMILES | 3T3 cytotox | Luciferase inh | HEK cytotox | hNpr1 antagonist
COc1ccc(-c2nccc3c(=O)cc(N(C)C)oc23)cn1 | 50µM* | i | i | 2%[70.6 µM]
O[C@@H]1C[C@@H](c2nc(-c3ccc4c(c3)OCO4)no2)N(C2CCOCC2)C1 | -11%[174 µM] | i | -13%[172 µM] | 3%[70.6 µM]
CCN1C(=O)CCC2(C(=O)NCc3cccc(C(F)(F)F)c3)CCCC=C12 (stereo not drawn) | -27% | · | -1% | ·
O=C1CO[C@H]2CCN(Cc3cccc(OC(F)(F)F)c3)CC[C@@H]2N1Cc1c[nH]c2ccccc12 | ? | i | ? | -10%
O=C(NC1CCN(c2ccc3nnc(C4CC4)n3n2)C1)c1ccccc1F (stereo not drawn) | -23% | · | ? | ·
O=C(NCCOc1cccnc1)c1cn(Cc2cccc(C(F)(F)F)c2)nn1 | ? | i | 28µM* | -1%
CN(C)CCNC(=O)C[C@@H]1CCNC[C@@H]1Cc1cc(CN(C)Cc2ccccc2)on1 | -3%[174 µM] | i | -3%[172 µM] | 0%[70.6 µM]
C#CCNC(=O)c1ccc2oc(-c3cccnc3)nc2c1 | -15%[138 µM] | · | ? | ·
Cc1cc(C(=O)N2CCCN(c3ccnc4ccnn34)CC2)ccc1Cl | ? | · | 45µM* | ·
COCCNC(=O)c1nc2c(o1)CCN(Cc1cccc(F)c1F)CC2 | ? | i | -45%[172 µM] | 0%[70.6 µM]
CO[C@H]1CN(C2CCN(C(=O)c3noc(C)c3Cn3cccn3)CC2)[C@H]1c1cccnc1 | -4% | · | i | ·
O=C(c1ccccc1F)N1CCCCCC1c1nnc(-c2ccccc2)o1 (stereo not drawn) | ? | i | ? | 1%
c1ccc(-c2ccc(CN[C@H]3CO[C@H]4[C@@H]3OC[C@@H]4n3cc(CC4CCCCC4)nn3)cc2)cc1 | ? | i | ? | ?
COc1ccc(F)cc1-c1cccc(C(=O)NCCN[S+](C)(=O)[O-])c1 | -29% | · | -12% | ·
Cc1cccc(N(C)C(=O)Cn2cccc2-c2nc(-c3ccccc3)no2)c1 | ? | ? | 71µM* | -2%
O=C1Nc2ccccc2C12CCN(Cc1ccccc1)C2 (stereo not drawn) | -12%[138 µM] | · | -26%[172 µM] | ·
COc1ccc(C(CC(=O)NCCc2ccccc2)c2c[nH]c3ccccc23)cc1OC (stereo not drawn) | ? | i | ? | 0%
O=C1COc2ccc(-c3cccc(O)c3)nc2CN1Cc1ccc(C(F)(F)F)cc1 | ? | i | ? | -18%[70.6 µM]
Cc1nn(-c2ccc(C(F)(F)F)cc2)c(C)c1[C@@H]1C=C[C@@H](NC(=O)c2cccnc2)C1 | 28µM* | ? | ? | -26%[70.6 µM]
Cc1nn(-c2ccc(F)cc2)c(Oc2ccccc2F)c1CCC(=O)N1CCSCC1 | ? | i | ? | -16%
COc1ccc(CN2Cc3[nH]nc(-c4ccnn4C)c3CC2=O)cc1 | ? | i | 112µM* | -17%[70.6 µM]
Cn1ncc2c(C(=O)NCc3cccc(Cl)c3)cc(-c3ccsc3)nc21 | 16µM* | · | 32µM* | ·
COc1ccc(NC(=O)N2CCCC(Cn3c(C4CC4)nc4cccnc43)C2)cc1Cl (stereo not drawn) | ? | i | 71µM* | -10%
Cc1nnc(-c2cc(-c3cccc(F)c3)ccn2)n1CCN1CCOCC1 | 22µM* | i | ? | -1%[70.6 µM]
O=C(O)CCn1ncc2cc(OC3CCN(C(=O)OCc4ccccc4)CC3)ccc21 | ? | ? | -19%[172 µM] | -3%[70.6 µM]
Cn1ncc2c(C(=O)Nc3cccc(C(F)(F)F)c3)cc(-c3ccc(C(F)(F)F)cc3)nc21 | 7.9µM* | · | 11µM* | ·
